A selection: hits, their analogues and other compounds. The true share with any hit is near 2.3%.
Rpn11 inh: Rpn11 (human) deubiquitinase inhibition | O00487 | human 26S proteasome, Ub4-pepOG fluorescence polarization; 20S core pre-blocked with epoxomicin | inhibition, % at 20 µM | 360,000 tested, 0.59% active | AID 588493;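 active means inhibition at 20 µM, scaled to each plate's controls, above about 33%, limit read from the data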
Rin1 Abl inh: blocks binding of human Rin1 to Abl; 360,000 tested, 0.4% active; TR-FRET Rin1/Abl binding, biochemical; P00519+Q13671; AID 588664; inhibition, % at 7.35 µM; in the data active means inhibition above about 5%, passing the limit was not always enough
TPT1 inh: inhibitors of Candida albicans tRNA 2'-phosphotransferase TPT1 | recombinant caTPT1, FP RNA substrate dephosphorylation | inhibition, % at 5 µM | AID 1962 | 300,000 tested, 0.81% active;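 active means inhibition above the mean of all tested compounds plus 3 SD, set per screening campaign, cut at about 24% in these data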
IDE inh: inhibits human insulin-degrading enzyme in HEK cells; P14735; 320,000 tested, 0.41% active; FAbetaB cleavage, fluorescence polarization; inhibition, % at 5.59 µM; AID 434962;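 active means percent inhibition above the average of all tested compounds plus 3 SD, set per screening campaign, cut at about 16% in these data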;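 further: IDE supplied by intact live HEK cells; FP after avidin binding of uncleaved biotin substrate so inhibition keeps polarization high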
IDE cell activ: IDE (human) activation, cell-based. AID 493087. 340,000 tested, 0.073% active. activation, % at 5.96 µM. HEK cells, FAbeta-B cleavage, fluorescence polarization; 0% vehicle, 100% cell-free pure enzyme wells;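 active means activation above the mean of all tested compounds plus 3 SD, set per screening campaign, cut at about 17% in these data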
Calb FLC: C. albicans growth modulation with fluconazole; C. albicans CaCi-2 (fluconazole-resistant clinical isolate) + fluconazole, Alamar Blue growth, 48 h; growth inhibition, % (no concentration beside the values); 300,000 tested, 0.57% active;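 active means growth inhibition above about 58% in most replicates, limit read from the data, passing the limit was not always enough; inconclusive means exactly half the replicates above a set limit; inactive means most replicates below a set limit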;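 further: all wells also contain fluconazole at 8 µg/ml as a sub-toxic cotreatment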
Rpn11 inh conf: Rpn11 inhibition confirmation, single concentration; shares compounds with Rpn11 inh; purified human 26S proteasome, Ub4-pepOG fluorescence polarization; proteasome pretreated with epoxomicin; inhibition, % at 20 µM; 1,900 tested, 29% active
MMP-2 inh: counter-screen for RPN11 inhibitors: inhibition of human MMP-2. shares compounds with Rpn11 inh. recombinant MMP-2, FRET peptide cleavage fluorescence. inhibition, % at 20 µM. 1,900 tested, 4% active. AID 602330;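 further: human MMP-2 activated beforehand with APMA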
Target sequence (P08253 whole entry, looked up): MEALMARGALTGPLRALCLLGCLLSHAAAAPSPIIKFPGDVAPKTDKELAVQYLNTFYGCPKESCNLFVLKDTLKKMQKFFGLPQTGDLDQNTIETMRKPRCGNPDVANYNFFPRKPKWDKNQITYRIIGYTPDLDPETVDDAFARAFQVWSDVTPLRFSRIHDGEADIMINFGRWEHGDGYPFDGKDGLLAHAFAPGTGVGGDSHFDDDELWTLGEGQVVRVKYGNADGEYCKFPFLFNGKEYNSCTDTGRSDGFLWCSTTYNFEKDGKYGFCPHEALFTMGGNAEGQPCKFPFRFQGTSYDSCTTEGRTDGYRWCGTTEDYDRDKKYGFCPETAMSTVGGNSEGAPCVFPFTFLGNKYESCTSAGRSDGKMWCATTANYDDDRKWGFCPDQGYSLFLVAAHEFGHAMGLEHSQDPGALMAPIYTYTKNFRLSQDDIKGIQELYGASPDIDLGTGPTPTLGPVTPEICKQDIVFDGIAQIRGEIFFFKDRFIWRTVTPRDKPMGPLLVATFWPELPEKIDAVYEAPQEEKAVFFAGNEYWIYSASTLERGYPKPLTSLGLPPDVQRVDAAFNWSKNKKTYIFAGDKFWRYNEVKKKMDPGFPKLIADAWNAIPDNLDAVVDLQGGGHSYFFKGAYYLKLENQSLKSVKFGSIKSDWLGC
Thrombin inh: counter-screen for RPN11 inhibitors: inhibition of bovine thrombin. 1,900 tested, 13% active. bovine thrombin cleavage of Ub4-pepOG, fluorescence polarization. inhibition, % at 20 µM. shares compounds with Rpn11 inh;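 active means mean inhibition at least 40% at 20 µM, or signal 3 deviations below plate average, so some actives read negative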
Of the large screens only hits and unclear results are named; the others gave an inactive call (follow-up assays come after a bar, where shown). Unless noted, no stated cut-off is given here; in the data, active means inhibition above about 40%; inactive means the rest.

CCCCC1=CC2=CC(=O)C(C)(OC(=O)C3CCCC3)C(=O)C2=CO1 (stereo not drawn)	Rpn11 inh 42 | Rpn11 inh conf 46 | MMP-2 inh inactive | Thrombin inh inactive
COc1ccc(OCCNC(=O)c2ccc(C)cc2)cc1	Rpn11 inh 40 | Rpn11 inh conf inactive | MMP-2 inh inactive | Thrombin inh inactive
O=C1NC(=S)S/C1=C\c1cc2ccccc2nc1N1CCCCC1	Rpn11 inh 54 | Rpn11 inh conf 74 | MMP-2 inh inactive | Thrombin inh 46
COc1cc(/C=N/n2c(-c3ccc4c(c3)NC(=O)CO4)csc2=Nc2cccc(C)c2)ccc1O	none
Cc1cc(OC(=O)c2ccc(Cl)cc2Cl)nc(C)n1	Rpn11 inh active | Rpn11 inh conf inactive | MMP-2 inh inactive | Thrombin inh inactive
O=C(Nc1ccc(Cl)cc1)Nc1nnc(-c2ccncc2)s1	Rpn11 inh 170 | Rpn11 inh conf inactive | MMP-2 inh inactive | Thrombin inh inactive
Cc1onc(-c2ccccc2)c1C(=O)NCc1ccc(Cl)cc1	none (no result: TPT1 inh, IDE inh)
COc1cc(OC)cc(C(=O)NC(=S)N(Cc2ccccc2)C(C)C)c1	none
COc1ccccc1NC(=O)CCC(=O)c1ccc(-c2ccccc2)cc1	Rpn11 inh 59 | Rpn11 inh conf inactive | MMP-2 inh inactive | Thrombin inh inactive
CSCCC(NC(=O)c1ccco1)C(=O)OC(C)C(=O)NC(=O)NC1CCCCC1 (stereo not drawn)	Rpn11 inh 95, Calb FLC inconclusive | Rpn11 inh conf inactive | MMP-2 inh inactive | Thrombin inh inactive
O=C(/C=C/c1ccco1)Nc1cccc(C(=O)Nc2ccccc2C(=O)O)c1	Rpn11 inh 70 | Rpn11 inh conf 57 | MMP-2 inh inactive | Thrombin inh inactive
COc1ccc(-c2cccc3c2NC(=O)C3=O)cc1OC	none (no result: TPT1 inh, Calb FLC)
Cc1ccc(Nc2nc3ccccc3s2)cc1	none
O=C(Sc1cccc2cccnc12)c1ccccc1Br	Rpn11 inh 85, Calb FLC 112 | Rpn11 inh conf 65 | MMP-2 inh inactive | Thrombin inh inactive
CCCCn1c(Nc2ccccc2)nc2ccccc21	none
CNC(=O)C[C@H]1C(=O)N(Cc2ccccc2)C[C@@H]1C	none (no result: TPT1 inh, IDE inh, IDE cell activ, Calb FLC)
Cc1cccc(C)c1NC(=O)NC1(C(=O)NCc2ccncc2)CCCCC1	none
CCOc1ccc(NS(=O)(=O)c2c(C)nc3sccn3c2=O)cc1	none
COc1cc(/C=C2/SC(=O)NC2=O)ccc1OC(=O)c1ccco1	none
CC(=N)c1c(O)cc(C)oc1=O	none (no result: TPT1 inh, IDE inh, Calb FLC)
O=C(Nc1cccc2nsnc12)c1ccc(-c2ccc(Br)cc2)o1	Rpn11 inh 53 | Rpn11 inh conf inactive | MMP-2 inh inactive | Thrombin inh inactive
CC/C(=N/Nc1cccc(Cl)c1)c1cnnc(SC)n1	Rpn11 inh 56 | Rpn11 inh conf inactive | MMP-2 inh inactive | Thrombin inh inactive
CC1Cc2ccccc2N1C(=O)c1ccc(N2CCCCC2)c([N+](=O)[O-])c1 (stereo not drawn)	Rpn11 inh 33 | Rpn11 inh conf inactive | MMP-2 inh inactive | Thrombin inh inactive
COCCn1c(=NC(=O)c2cc(-c3cccs3)nc3ccccc23)sc2cc(S(N)(=O)=O)ccc21	Rpn11 inh 58 | Rpn11 inh conf inactive | MMP-2 inh inactive | Thrombin inh inactive
O=C(Nc1ccc(F)cc1)Nc1nnc(-c2ccncc2)s1	Rpn11 inh 66 | Rpn11 inh conf 41 | MMP-2 inh inactive | Thrombin inh inactive
CCN1C(=O)c2cccc3c(NC(=O)c4ccccc4)ccc1c23	none
Cc1ccccc1-c1cc(=O)c2c(O)cccc2o1	none
COc1ccc2[nH]c3c(Cl)ncnc3c2c1	none
COc1cc(Cn2c3ccc(NC(=S)NCc4ccc(C)cc4)cc3c(=O)n2C)ccc1F	none (no result: TPT1 inh, IDE inh, IDE cell activ, Calb FLC)
Nc1ccc(N=Nc2ccc(N)cc2)cc1	none
COc1ccc2nc(SCC(=O)Nc3ccc(S(=O)(=O)N4CCCC4)cc3)c(C#N)cc2c1	Rpn11 inh 40 | Rpn11 inh conf inactive | MMP-2 inh inactive | Thrombin inh inactive
CCN1C(c2ccccc2)=C(c2ccccc2)S/C1=C\C=C1/SC(=S)N(C)C1=O	none
O=C(/C=C\Nc1ccc2c(c1)OCO2)c1ccc2c(c1)OCO2	Rpn11 inh 38 | Rpn11 inh conf inactive | MMP-2 inh inactive | Thrombin inh inactive
O=C1C2C3C=CC(C3)C2C(=O)N1c1cccc(-c2nc3ccccc3o2)c1 (stereo not drawn)	Rpn11 inh 54 | Rpn11 inh conf inactive | MMP-2 inh inactive | Thrombin inh inactive
Cc1cc(C(C#N)c2ccc(Cl)cc2)c(Cl)cc1NC(=O)c1cc(I)cc(I)c1O (stereo not drawn)	Rpn11 inh 47 | Rpn11 inh conf inactive | MMP-2 inh inactive | Thrombin inh inactive
O=C(/C=C/c1ccc(F)cc1)Nc1cc(S(=O)(=O)N2CCOCC2)ccc1N1CCOCC1	Rpn11 inh 90 (no result: TPT1 inh, IDE inh, IDE cell activ, Calb FLC) | Rpn11 inh conf inactive | MMP-2 inh inactive | Thrombin inh inactive
CC(C)(C)C(=O)NCc1ccc(C(=O)CSc2nnc3n2CCCCC3)s1	none (no result: TPT1 inh, IDE inh, IDE cell activ, Calb FLC)
C=CCOc1ccc(C2C(C(=O)c3cccs3)=C(O)C(=O)N2c2nnc(C)s2)cc1 (stereo not drawn)	none
Nc1c(C(=O)O)ccc2c1C(=O)c1ccccc1C2=O	none
CC(C)Oc1ccc2c(=O)c(-c3ccccc3)coc2c1	none (no result: Calb FLC)
COc1ccc(OC)c(C2=CC(=O)C[C@H](c3ccc4c(c3)OCO4)C2)c1	none (no result: TPT1 inh, Calb FLC)
Cc1ccc(NC(=O)CC2CCCC2)c(Br)c1	none
O=C(O)CC(NC(=O)CCC1CCCCC1)c1cc([N+](=O)[O-])ccc1Cl (stereo not drawn)	none
CCSC1=N/C(=C\c2ccc3c(c2)OCO3)C(=O)S1	Rpn11 inh 42 | Rpn11 inh conf 74 | MMP-2 inh inactive | Thrombin inh inactive
